# Screening data as filed in PubChem.
# GLP1R cytotox: qHTS of GLP-1 Receptor Inverse Agonists: Cytotox Screen | HEK293 cAMP-luciferase reporter cells, luminescence, 24 h | Potency, µM (titrated, usually from 38.3 µM), inactives show at the highest dose activity change, negative = inhibition, hits mostly inhibitors | 410,000 compounds, 0.13% hits | AID 624418, 2012;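 further: loss of luciferase light is scored as toxicity; on the % scale 0 is the no-effect control and ±100 the full control effect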
#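 A 23 nL compound transfer followed 12 hours of cell culture at 37 deg C; exposure then lasted 24 hr. Luciferase assay detection reagent was dispensed and plates read for luminescence after a 12 min room-temperature wait.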
# Gal4-VP16 FLuc: VP16 counterscreen qHTS for inhibitors of ROR gamma transcriptional activity; Drosophila S2 Gal4-VP16 UAS-luciferase, luminescence, 20 h; Potency, µM (series often up to 53.6 µM), for inactives: at the highest dose activity, negative = inhibition, actives largely listed as inhibitors; 310,000 compounds, 3.5% hits; AID 2546, 2010;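 further: Gal4-VP16 expression switched on by copper sulfate through the metallothionein promoter; on the % scale 0 is the no-effect control and ±100 the full control effect; nearly all actives have a fitted effect of over 50% in size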
# GLP-1R agonist: qHTS of GLP-1 Receptor Agonists | HEK293 GLP-1R CRE-luciferase, luminescence, 4-6 h; cells express a hypersensitive GLP-1R form | Potency, µM (highest dose often 45.6 µM), without a hit: at the top dose activation, usual class: activators | Glucagon-like peptide 1 receptor (Homo sapiens), P43220 | 380,000 compounds, 0.007% hits; further: % of control where 0% means no effect
# Target sequence (P43220 whole entry, looked up): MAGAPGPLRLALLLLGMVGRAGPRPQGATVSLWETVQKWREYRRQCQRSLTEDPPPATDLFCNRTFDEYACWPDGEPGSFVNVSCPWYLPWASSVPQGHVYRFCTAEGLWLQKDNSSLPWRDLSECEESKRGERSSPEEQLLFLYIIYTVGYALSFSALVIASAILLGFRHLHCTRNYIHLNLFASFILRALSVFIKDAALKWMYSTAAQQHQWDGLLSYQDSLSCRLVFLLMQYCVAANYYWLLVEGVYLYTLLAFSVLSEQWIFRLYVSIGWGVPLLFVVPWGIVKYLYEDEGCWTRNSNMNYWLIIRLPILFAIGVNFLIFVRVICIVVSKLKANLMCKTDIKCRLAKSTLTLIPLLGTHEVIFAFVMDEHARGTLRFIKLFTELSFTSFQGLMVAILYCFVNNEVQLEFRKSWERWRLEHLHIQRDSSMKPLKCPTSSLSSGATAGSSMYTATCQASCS
# GLP-1R inv ag: qHTS of GLP-1 Receptor Inverse Agonists (Inhibition Mode). Glucagon-like peptide 1 receptor (Homo sapiens), P43220. HEK293 GLP-1R CRE-luciferase, luminescence, 24 h; GLP-1R form is constitutively active. 410,000 compounds, 1.6% hits. Potency, µM (highest dose often 38.3 µM), inactives show at the highest dose activity change, negative = inhibition, most hits filed as inhibitors; further: on the % scale 0 is the no-effect control and ±100 the full control effect; nearly all actives have a fitted effect of over 55% in size
#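 Stable HEK293 clone (constitutively active GLP-1R + cAMP-response luciferase); 200 cells/uL plated, 12 h pre-culture, compound 24 hr, 37 deg C/5% CO2; detection reagent 12 min RT; luminescence.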
# RORg inh: qHTS for inhibitors of ROR gamma transcriptional activity; Nuclear receptor ROR-gamma (Mus musculus), P51450; Drosophila S2 Gal4-RORgamma UAS-luciferase reporter, 20 h; Potency, µM (titrated, usually from 53.6 µM), for inactives: top-dose activity change, negative = inhibition, usual class: inhibitors; 310,000 compounds, 5.4% hits; AID 2551, 2010; further: on the % scale 0 is the no-effect control and ±100 the full control effect; nearly all actives have a fitted effect of over 60% in size
#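 Luminescence from a UAS-regulated Photinus luciferase reporter in stably transfected Drosophila Schneider cells is measured; decreased signal marks ROR gamma inhibition. Fusion expression is induced by 700 uM copper sulfate for 20 hr.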
# Starred values were filed as active, the others as inactive; i = inactive; u = inconclusive; x = not tested or not shown; [ ] = dose if it differs, or a comment. An excerpt weighted towards active compounds, which were near 5.9% of everything screened. The call rests on the fitted dose curve; in most records, active means well fitted curve in the direction sought with a large enough effect; inconclusive means small, poorly fitted or top-dose-only effect, or another doubt; inactive means no such curve, though single readings can be large; an effect the other way counts as inactive or inconclusive. Potency means the concentration at half of the fitted maximal effect.
SMILES,GLP1R cytotox,Gal4-VP16 FLuc,GLP-1R agonist,GLP-1R inv ag,RORg inh
OC1CN=C2CCCc3c2n(c2ccc(Cl)cc32)C1 (centres undefined),19.7%,0.9%,-8.3%,u,14.0%
CC(C)(C)N(Cc1ccccc1)C(=O)CCc1ccccc1,13.9%,u,5.4%,22.4µM*,u
O=C(Nc1ccccc1Cl)c1cc2c(-c3ccccc3)nn(-c3ccccc3)c2s1,-4.7%,x,-4.0%,13.9%,x
COc1ccccc1C1C(C(=O)Nc2ccccc2)=C(C)Nc2nc(-c3ccccc3)nn21 (centres undefined),-9.0%,x,-3.3%,-55.2%,x
COc1ccc(NC(=O)c2cc([N+](=O)[O-])ccc2O)cc1,-7.8%,2.82µM*,-13.1%,u,2.24µM*
Cc1cc2c(nc1C)CCCN2CC(O)CN1CCCc2nc(C)c(C)cc21,x,-1.5%[10 µM],x,x,16.1%[10 µM]
CC(=O)NC1C(O)C[C@@](O)(C(=O)O)OC1[C@@H](O)C(O)CO (some centres undefined),x,-2.9%,x,x,8.4%
Cc1cnc(CNc2ccnc(-c3ccccc3C(F)(F)F)n2)cn1,x,-1.2%,x,x,0.4%
Nc1ccc2nc(-c3ccccc3)c(-c3ccccc3)nc2c1,i,-4.9%,17.1%,u,-28.5%
O=C1C(=C(O)c2ccccc2)C(=O)c2ccccc21,u,1.1%,4.5%,12.4%,u
O=C(NNC1=Nc2cccc3cccc1c23)c1ccc(Br)cc1,-0.6%,2µM*,3.7%,-0.4%,0.708µM*
Cc1ccc(-n2c(Cc3ccccc3)n[nH]c2=S)cc1,u,10µM*,-7.9%,-3.8%,3.98µM*
CCNc1nc(NCC)nc(N/N=C/c2ccc(N(C)C)cc2)n1,u,u,4.5%,u,7.94µM*
CC(C)(C)c1ccc(C(=O)NNC(=S)NCc2ccco2)cc1,1.1%,-24.8%,3.0%,-8.1%,10µM*
O=C(Nc1cc2c(cc1C(=O)c1ccc(Br)cc1)OCCO2)c1ccc(Cl)cc1,0.9%,x,x,0.2%,x
O=C(CSc1nnc2ccccn12)c1ccc2c(c1)OCCO2,-0.1%,u,-23.8%,-29.7%,12.6µM*
CNC(=S)NNC(=O)c1cccn(Cc2ccc(Cl)cc2Cl)c1=O,x,-4.4%,x,x,37.4%
CC(C)(C)CC(=O)NC(=S)N1CCCCCC1,-24.6%,u,-0.1%,2.6%,7.94µM*
COc1ccccc1NC(=O)COc1ccccc1,6.3%,-4.8%,19.5%,0.0%,-6.3%
COc1cc(C(C)=O)ccc1OCCCN1CCC(c2noc3cc(F)ccc23)CC1,x,x,13.7%,x,x
COc1c(C)cccc1C(=O)NC(=S)Nc1ccccc1N1CCCC1,6.9%,20µM*,14.2%,u,10µM*
S=C(Nc1cccnc1)NC1CCCC1,-2.3%,-8.3%,-11.9%,0.0%,1.3%
Cc1ccc(NC(=S)NNC(=S)NNc2ccccc2)cc1C,u,x,2.2%,u,x
COc1cc(NC(=O)CSc2nnc(-c3cc(C)on3)o2)cc(OC)c1,14.9%,0.0%,0.7%,5.2%,-10.8%
CC12CC(c3ccccc3O1)C(/C(N)=N/NC(=O)c1ccc(F)cc1)C(=O)N2 (centres undefined),-22.9%,u,0.4%,0.5%,4.47µM*
SMILES,GLP1R cytotox,Gal4-VP16 FLuc,GLP-1R agonist,GLP-1R inv ag,RORg inh
Cc1cc(F)ccc1NC(=O)CCn1nc(C)c(S(=O)(=O)N2CCCCC2)c1C,1.0%,x,x,-8.2%,x
N#Cc1ccc(C(=O)Nc2nnc(-c3ccccn3)o2)cc1,12.0%,0.891µM*,-2.9%,23.1%,1.26µM*
O=C(CCN1C(=O)c2ccccc2C1=O)NC(=S)Nc1ccccc1,-1.0%,u,-19.8%,3.1%,12.6µM*
Cc1ccc(-n2c(C)nc3c(cnn3-c3ccc(C)c(C)c3)c2=O)cc1C,1.3%,-17.9%,-1.8%,-14.9%,u
O=c1oc2c(O)cccc2cc1-c1nc2ccccc2[nH]1,i,u,-0.6%,8.7%,u
COc1ccc(S(=O)(=O)N2CCN(C(=O)c3cc(-c4ccc(Br)cc4)n[nH]3)CC2)cc1OC,-13.1%,12.6µM*,-2.3%,u,u
C=CC[C@]12CC=CC(=O)[C@@]1(O)O[C@H](c1ccc(OC)c(OC)c1)[C@H]2C,-25.1%,x,-0.3%,11.2µM*,x
Cc1cnc2c(c1SCC(=O)NCc1ccccc1Cl)c(=O)n(C)c(=O)n2C,-12.8%,x,x,0.9%,x
CC/C=C/C#N,x,-12.9%,x,x,26.9%
O=C(NNC(=S)Nc1ccccc1)C1CCCCC1,2.2%,-4.2%,0.7%,-4.6%,-34.2%
CCc1nc(N2CCN(Cc3ccc4c(c3)OCO4)CC2)c2oc3ccccc3c2n1,-17.9%,-29.3%,6.5%,-9.0%,12.6µM*
Cc1ccc(Cl)c2sc(N3CCN(C(=O)C4CC4)CC3)nc12,-4.1%,x,x,-23.3%,x
CCc1c(C)nc2cc(-c3ccc(OC)c(OC)c3)nn2c1NCC1CC1,-29.9%,4.47µM*,-14.5%,0.0%,11.2µM*
COC(=O)/C(Cc1cc(Br)c(OC)c(Br)c1O)=N/O,x,6.9%,x,x,-2.4%
CCCOc1cccc(C2c3c(oc4ccc(F)cc4c3=O)C(=O)N2CCCN2CCOCC2)c1 (centres undefined),0.1%,x,-1.0%,-8.9%,x
COc1ccc(C2CN=NC23CCCc2ccccc2C3=O)cc1 (centres undefined),-7.2%,9.7%,-4.2%,0.0%,u
C=C1CCC2C(CC2(C)C)C(=O)CCC1O (centres undefined),x,7.9%,x,x,4.8%
COc1ccc(Nc2nc3ccccc3s2)cc1,0.1%,1.6%,18.6%,u,u
O=C(N/N=C/c1ccc(O)cc1)c1[nH]c2ccc(Br)cc2c1-c1ccccc1,-27.6%,u,22.0%,u,2.7%
COC(=O)CSc1ncc2c(n1)-c1ccccc1N(Cc1cccc(F)c1)S2(=O)=O,-3.8%,x,x,0.0%,x
CCCN(CC1CC1)c1nc(C)nc(Nc2c(Cl)cc(Cl)cc2Cl)c1Cl,-11.1%,-3.8%,1.9%,u,3.55µM*
CCn1c(CCCOc2ccc(Cl)cc2Cl)nnc1SCC(=O)Nc1cc(F)ccc1C,-27.4%,-24.4%,11.4%,11.2µM*,u
O=S(=O)(c1ccc(NC(=S)NN=C2CCCCC2)cc1)N1CCOCC1,-17.9%,u,5.4%,-4.7%,8.91µM*
COc1cc(/C=C/C(=O)c2ccc3c(c2)OCCO3)cc(OC)c1OC,-5.1%,u,-5.2%,u,u
CC(C)(C)c1ccc(OCC(O)CSc2ncn[nH]2)cc1 (centres undefined),7.7%,5.62µM*,4.3%,0.0%,10µM*
